Assay results as given in PubChem BioAssay (Tox21).
Records with an inconclusive call do not appear. The source made the active and inactive calls. Unless noted, calls come from the whole dose curve; as a rule, active = well fitted curve in the direction sought with a large enough effect in the repeat runs; inconclusive = weak or mixed curves; inactive = no such curve, though single readings can be large; an effect the other way counts as inactive or inconclusive.

Legend:
[1] = qHTS assay to identify small molecule agonists of H2AX (AID 1224845; active = well fitted activation curve with a large enough effect in the signal ratio in the repeat runs, not every such curve was filed as active; the % refers to the signal ratio; note: potency is the fitted concentration of half-maximal effect)
Summary of the method: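 Wild-type CHO-K1 cells plated overnight, then exposed 3 hr at 37C to compounds at 15 concentrations (0.76% DMSO). Lysed, then HTRF anti-pH2AX(S139)-cryptate/anti-H2AX-d2 detection after 24 hr at room temperature; emissions 665 and 620 nm.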

[2] = qHTS assay to identify small molecule agonists of the hypoxia (HIF-1) signaling pathway (AID 1224846; active = well fitted activation curve with a large enough effect in the signal ratio in the repeat runs, not every such curve was filed as active; the % refers to the signal ratio)
Summary of the method: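 Beta-lactamase FRET read-out (CCF4-AM substrate) from ME-180 cells carrying an HRE-driven bla reporter, after 17 hrs compound exposure at 37C/5% CO2. Cells were seeded at 2,000 per well in 0.5% dialyzed FBS medium and preincubated 5 hrs.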

[3] = qHTS assay to identify small molecule agonists of H2AX - cell viability counter screen (AID 1224847; calls by dose curve; note: nearly all actives have a fitted effect of over 30% in size; note: potency is the fitted concentration of half-maximal effect; for activity change, negative = cytotoxicity: top concentration of the series differs between compounds)
Summary of the method: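 We seed wild-type CHO-K1 cells overnight, treat them for 3 hr at 37C with compounds in 15-concentration series, and quantify remaining viability by CellTiter-Glo luminescence.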

[4] = qHTS RealTime-Glo MT Cell Viability Assay in HepG2 cells - 24 hour (AID 1224867); note: nearly all actives have a fitted effect of over 50% in size
Summary of the method: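 HepG2 suspension premixed with RealTime-Glo reagents is plated at 600 cells per well and left 5 h at 37 C/5% CO2. Compounds in DMSO then go in, and bioluminescence reflecting viable cell number is recorded over 40 h.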

[5] = qHTS RealTime-Glo MT Cell Viability Assay in HEK293 cells - 32 hour (AID 1224868); note: nearly all actives have a fitted effect of over 50% in size; note: potency is the fitted concentration of half-maximal effect; for activity change, negative = cytotoxic: top concentration of the series differs between compounds
Summary of the method: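 Reads taken at 0, 8, 16, 24, 32 and 40 h from the same wells. HEK293 cells (600/well) carried RealTime-Glo reagents from seeding, with compound added after a 5 h settle at 37 C.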

[6] = A CellTox Green Cytotoxicity Assay to monitor cytotoxicity in HEK293 cells - 0 hour (AID 1224869); note: nearly all actives have a fitted effect of over 50% in size
Summary of the method: (§1)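 Read-out: fluorescence of a cell-impermeant cyanine dye staining DNA of dead cells, proportional to cytotoxicity. HEK293, 600 cells/well with reagent, compound (23 nL DMSO) added after 5 h; reads at 0, 8, 16, 24, 32, 40 h.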

[7] = qHTS RealTime-Glo MT Cell Viability Assay in HepG2 cells - 40 hour (AID 1224870); note: nearly all actives have a fitted effect of over 50% in size
Summary of the method: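 HepG2 cells mixed with RealTime-Glo MT reagents (NanoLuc plus cell-permeant prosubstrate) were seeded at 600 cells/well, incubated 5 h at 37 C/5% CO2, then pinned with compounds in DMSO; nonlytic luminescence tracked viability during 40 h treatment.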

[8] = A CellTox Green Cytotoxicity Assay to monitor cytotoxicity in HEK293 cells - 40 hour (AID 1224871); note: nearly all actives have a fitted effect of over 45% in size; note: potency is the fitted concentration of half-maximal effect
Summary of the method: as §1

[9] = qHTS assay to identify small molecule antagonists of the estrogen related receptor (ERR) signaling pathway from Tox21 library (AID 1224848); note: nearly all actives have a fitted effect of over 50% in size
Summary of the method: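 First, 2,000 ERR cells per well were plated and held 6 h at 37 C/5% CO2. Next, compounds in DMSO were pinned in and left 18 h at 37 C. Finally, ONE-Glo was added and luminescence read after 30 min at room temperature.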

[10] = qHTS assay to identify small molecule agonists of the estrogen related receptor (ERR) signaling pathway from Tox21 library (AID 1224849; calls by dose curve; note: nearly all actives have a fitted effect of over 15% in size); settings: ERR reporter cell line, ONE-Glo luciferase, 18 h; at 92.4 µM (top of the series) unless noted
Summary of the method: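 Luminescence readout (ONE-Glo, 30 min RT) after 18 h compound exposure at 37 C of NTP-supplied ERR reporter cells; cells were plated 6 h before compound addition by pin tool.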
% is set by controls: 0 for no effect and ±100 for the full control effect.

Cc1nc2ccccc2n1Cc1ccc(Cl)cc1
inactive: Potency [1] | outcome [2] | Potency [3] | Potency [4] | Potency [6] | Potency [7] | Potency [8]
active: Potency [5] 1.69 µM

O=c1[nH]cnc2ccccc12
inactive: Potency [1] | outcome [2] | Potency [3] | Potency [4] | Potency [5] | Potency [6] | Potency [7] | Potency [8]

COCCO
inactive: Potency [1] | outcome [2] | Potency [3] | Potency [4] | Potency [5] | Potency [6] | Potency [7] | Potency [8]

CC1(C)[C@H]2CC[C@]1(C)[C@H](O)C2
active: Potency [3] 1.6 µM
inactive: Potency [1] | outcome [2] | Potency [4] | Potency [5] | Potency [6] | Potency [7] | Potency [8]

CCOC(=O)CC(C)C
inactive: Potency [1] | outcome [2] | Potency [3] | Potency [4] | Potency [5] | Potency [6] | Potency [7] | Potency [8]

SC1CCCC1
inactive: Potency [1] | outcome [2] | Potency [3] | Potency [4] | Potency [5] | Potency [6] | Potency [7] | Potency [8]

NCc1ccccc1
inactive: Potency [1] | outcome [2] | Potency [3] | Potency [4] | Potency [5] | Potency [6] | Potency [7] | Potency [8]

C=C(C)C(=O)OC(C)C
inactive: Potency [1] | outcome [2] | Potency [3] | Potency [4] | Potency [5] | Potency [6] | Potency [7] | Potency [8]

CN1CCC(OC(c2ccccc2)c2ccccc2)CC1
inactive: Potency [1] | outcome [2] | Potency [3] | Potency [4] | Potency [5] | Potency [6] | Potency [7] | Potency [8]

CCCCCCCCCC(=O)OCC
inactive: Potency [1] | outcome [2] | Potency [3] | Potency [4] | Potency [5] | Potency [6] | Potency [7] | Potency [8]

COC(=O)CSc1cc(N=c2sc(=O)n3n2CCCC3)c(F)cc1Cl
inactive: Potency [1] | outcome [2] | Potency [3] | Potency [4] | Potency [5] | Potency [6] | Potency [7] | Potency [8]

Cc1ncsc1CCO
inactive: Potency [1] | outcome [2] | Potency [3] | Potency [4] | Potency [5] | Potency [6] | Potency [7] | Potency [8]

COC(Cc1ccccc1)OC
inactive: Potency [1] | outcome [2] | Potency [3] | Potency [4] | Potency [5] | Potency [6] | Potency [7] | Potency [8]

OCCC1CCCCN1 (stereo not drawn)
inactive: Potency [1] | outcome [2] | Potency [3] | Potency [4] | Potency [5] | Potency [6] | Potency [7] | Potency [8]

O=C=NC1CCC(CC2CCC(N=C=O)CC2)CC1 (stereo not drawn)
inactive: Potency [1] | outcome [2] | Potency [3] | Potency [4] | Potency [5] | Potency [6] | Potency [7]
active: Potency [8] 49 µM

COc1ccc(C(C)=O)cc1
inactive: Potency [1] | outcome [2] | Potency [3] | Potency [4] | Potency [5] | Potency [6] | Potency [7] | Potency [8]

CCCCOCCOCCOCCOCCO
inactive: Potency [1] | outcome [2] | Potency [3] | Potency [4] | Potency [5] | Potency [6] | Potency [7] | Potency [8]

CCN(CCO)CCCC(C)Nc1ccnc2cc(Cl)ccc12 (stereo not drawn)
inactive: activation (H2AX phosphorylation) [1] -1.66% [at 14 µM] | activation [2] 0.22% [at 7.01 µM] | activity change, negative = cytotoxicity [3] 1.55% [at 14 µM] | activity change, negative = cytotoxicity [4] 2.56% [at 6.97 µM] | activity change, negative = cytotoxic [5] 2.9% [at 6.97 µM] | cytotoxicity [6] -2.9% [at 6.97 µM] | activity change, negative = cytotoxic [7] 0.0181% [at 6.97 µM] | cytotoxicity increase [8] -1.39% [at 6.97 µM]

Oc1ccc(Sc2ccc(O)cc2)cc1
active: Potency [1] 83.9 µM | Potency [5] 20.5 µM
inactive: outcome [2] | Potency [3] | Potency [4] | Potency [6] | Potency [7] | Potency [8]

O=C(Cl)c1ccc([N+](=O)[O-])cc1
inactive: Potency [1] | outcome [2] | Potency [3] | Potency [4] | Potency [5] | Potency [6] | Potency [7] | Potency [8]

Nc1cnn([C@@H]2O[C@H](CO)[C@@H](O)[C@H]2O)c(=O)n1
inactive: Potency [1] | outcome [2] | Potency [3] | Potency [4] | Potency [5] | Potency [6] | Potency [7] | Potency [8]

CC(=O)/C=C/C1C(C)=CCCC1(C)C (stereo not drawn)
inactive: Potency [1] | outcome [2] | Potency [3] | Potency [4] | Potency [5] | Potency [6] | Potency [7] | Potency [8]

O=C1CCCCCO1
inactive: Potency [1] | outcome [2] | Potency [3] | Potency [4] | Potency [5] | Potency [6] | Potency [7] | Potency [8]

CC(C)c1cccc(C(C)C)c1NC(=O)NS(=O)(=O)c1cc(C(C)(C)O)co1
inactive: Potency [1] | outcome [2] | Potency [3] | Potency [4] | Potency [5] | Potency [6] | Potency [7] | Potency [8]

CCCCCCCCCCCCC(=O)O
inactive: Potency [1] | outcome [2] | Potency [3] | Potency [4] | Potency [5] | Potency [6] | Potency [7] | Potency [8]

O=S1(=O)N=C(O)c2ccccc21
inactive: Potency [1] | outcome [2] | Potency [3] | Potency [4] | Potency [5] | Potency [6] | Potency [7] | Potency [8]

C1CCC2OC2C1 (stereo not drawn)
inactive: Potency [1] | outcome [2] | Potency [3] | Potency [4] | Potency [5] | Potency [6] | Potency [7] | Potency [8]

C[C@@H](C1=C(CCN(C)C)Cc2ccccc21)c1ccccn1
inactive: Potency [1] | outcome [2] | Potency [3] | Potency [4] | Potency [5] | Potency [6] | Potency [7] | Potency [8]

O=C(Cl)c1c(Cl)cccc1Cl
inactive: Potency [1] | outcome [2] | Potency [3] | Potency [4] | Potency [5] | Potency [6] | Potency [7] | Potency [8]

CC(C)CCCC(C)CCO (stereo not drawn)
inactive: Potency [1] | outcome [2] | Potency [3] | Potency [4] | Potency [5] | Potency [6] | Potency [7] | Potency [8]

COc1ccccc1OC(=O)Oc1ccccc1OC
inactive: Potency [1] | outcome [2] | Potency [3] | Potency [4] | Potency [5] | Potency [6] | Potency [7] | Potency [8]

CCCCC(CC)(CO)CO
inactive: Potency [1] | outcome [2] | Potency [3] | Potency [4] | Potency [5] | Potency [6] | Potency [7] | Potency [8]

CNS(=O)(=O)Cc1ccc2[nH]cc(CCN(C)C)c2c1
inactive: Potency [1] | outcome [2] | Potency [3] | Potency [4] | Potency [5] | Potency [6] | Potency [7] | Potency [8]

Cc1ccc(O)c([C@H](CCN(C(C)C)C(C)C)c2ccccc2)c1
inactive: Potency [1] | outcome [2] | Potency [3] | Potency [4] | Potency [5] | Potency [6] | Potency [7] | Potency [8]

CC(C)(C)c1ccc(S)cc1
inactive: Potency [1] | outcome [2] | Potency [3] | Potency [4] | Potency [5] | Potency [6] | Potency [7] | Potency [8]

S=C(S)NCCNC(=S)S
inactive: Potency [1] | outcome [2] | Potency [3] | Potency [4] | Potency [5] | Potency [6] | Potency [7] | Potency [8]

CC(C)(Oc1ccc(Cl)cc1)C(=O)OCCCOC(=O)C(C)(C)Oc1ccc(Cl)cc1
inactive: Potency [1] | outcome [2] | Potency [3] | Potency [4] | Potency [5] | Potency [6] | Potency [7] | Potency [8]

CC(=O)OCCc1ccccc1
inactive: Potency [1] | outcome [2] | Potency [3] | Potency [4] | Potency [5] | Potency [6] | Potency [7] | Potency [8]

CC1=CC(=O)/C(=C(/C)O)C(=O)O1
inactive: Potency [1] | outcome [2] | Potency [3] | Potency [4] | Potency [5] | Potency [6] | Potency [7] | Potency [8]

Cc1ccccc1N=Nc1ccc(N=Nc2c(O)ccc3ccccc23)c(C)c1
inactive: Potency [1] | outcome [2] | Potency [9] | activity change, positive = activation [10] 11.4% [at 42.5 µM] | Potency [4] | Potency [5] | Potency [6] | Potency [7] | Potency [8]

CCOC(=O)CC(=O)c1cc(F)c(Cl)nc1Cl
inactive: Potency [1] | outcome [2] | Potency [3] | Potency [4] | Potency [6]

O=C(O)/C=C/c1cnc[nH]1
inactive: Potency [1] | outcome [2] | Potency [3] | Potency [4] | Potency [5] | Potency [6] | Potency [8]
